Records with an inconclusive call do not appear. Entries that show only a call come without a potency. The source made the active and inactive calls. Calls come from the whole dose curve; as a rule, active = well fitted inhibition curve with a large enough effect; inconclusive = small, poorly fitted or top-dose-only effect; inactive = flat fitted curve, though single readings scatter.
assay: P-glycoprotein substrates identified in KB-8-5-11 adenocarcinoma cell line, qHTS therapeutic library screen (AID 1346987); details: KB-8-5-11 (P-gp overexpressing) viability, CellTiter-Glo, 72 h; series mostly up to 44.5 µM; note: nearly all actives have a fitted effect of over 65% in size
Method in brief: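 Luminescence from CellTiter-Glo, read 5 min after addition, quantified survival of KB-8-5-11 (P-gp-overexpressing) cells exposed to compounds for 72 h. AC50 was derived from concentration-response curves.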
Potency is the fitted concentration of half-maximal effect.

Compound | Potency | activity change, negative = cytotoxicity
O=C(NCCCNC(=O)c1ccc[nH]c1=O)c1cc(-c2ccccc2)on1 | inactive | 
COC(=O)c1ccnc(-c2cc(C(=O)Nc3ccc(C4(N)CC4)cc3)ccn2)c1 | inactive | 
CN(C)C(=O)NC1(c2ccccc2)CCN(CCC[C@]2(c3ccc(Cl)c(Cl)c3)CCCN(C(=O)c3ccccc3)C2)CC1 | 18.4 µM (active) | 
C[C@@H]1C[C@H]2C3C[C@H](F)C4=CC(=O)C=CC4(C)[C@@]3(F)[C@@H](O)CC2(C)[C@@]1(O)C(=O)COC(=O)C(C)(C)C (stereo partly specified) | inactive | 
CCN1CCN(Cc2ccc(NC(=O)c3ccc(C)c(Oc4ncnc5[nH]c(C)cc45)c3)cc2C(F)(F)F)CC1 | 20.6 µM (active) | 
CC(C)NC(=O)N1CC[C@H](N=C2Nc3cc(F)ccc3N(CC(F)F)c3ccc(Cl)cc32)C1 |  | -19.3% [at 9.29 µM] (inactive)

— PubChem BioAssay (NCATS)
